Shown are actives, neighbours in structure and some others; about 3.5% of the full set was active somewhere.
Anthrax LF prot: inhibitors of Bacillus anthracis lethal factor protease; P15917; multiplex microsphere protease cleavage assay, LF; inhibition, % at 10 µM; 360,000 tested, 0.12% active; AID 588501; note: plate controls were buffer without enzyme for full effect and enzyme alone for no effect
Target sequence (P15917 whole entry, looked up): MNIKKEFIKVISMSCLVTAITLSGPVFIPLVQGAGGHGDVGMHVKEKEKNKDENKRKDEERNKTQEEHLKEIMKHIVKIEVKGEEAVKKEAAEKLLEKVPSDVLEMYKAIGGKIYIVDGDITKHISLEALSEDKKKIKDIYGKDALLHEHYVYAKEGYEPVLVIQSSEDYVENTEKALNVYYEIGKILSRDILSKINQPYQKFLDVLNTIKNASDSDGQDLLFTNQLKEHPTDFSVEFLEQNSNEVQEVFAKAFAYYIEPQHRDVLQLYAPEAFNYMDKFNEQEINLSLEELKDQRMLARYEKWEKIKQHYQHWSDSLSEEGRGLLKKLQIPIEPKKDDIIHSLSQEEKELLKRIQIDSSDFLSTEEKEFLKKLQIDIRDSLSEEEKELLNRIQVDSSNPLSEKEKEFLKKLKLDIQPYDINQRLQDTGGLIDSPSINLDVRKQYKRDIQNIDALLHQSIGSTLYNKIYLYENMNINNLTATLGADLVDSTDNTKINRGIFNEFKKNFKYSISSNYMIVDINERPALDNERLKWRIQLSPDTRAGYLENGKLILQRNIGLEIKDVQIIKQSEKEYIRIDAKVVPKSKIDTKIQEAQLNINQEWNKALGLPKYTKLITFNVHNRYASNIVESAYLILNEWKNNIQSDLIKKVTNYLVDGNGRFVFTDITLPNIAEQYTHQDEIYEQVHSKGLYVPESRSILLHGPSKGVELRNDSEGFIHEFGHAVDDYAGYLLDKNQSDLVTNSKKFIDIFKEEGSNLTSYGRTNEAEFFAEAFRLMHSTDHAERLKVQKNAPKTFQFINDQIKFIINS
Bead autofluor: flagged as autofluorescent in microsphere protease counterscreen | compound autofluorescence counterscreen, microsphere flow cytometry; hits give high values | fluorescence intensity (test concentration not listed) | 360,000 tested, 3.1% active; in the data active = fluorescence intensity above about 16000; inconclusive = no clear call, values can overlap the other calls
BoNT F protease: BoNT F light chain protease inhibition. inhibition, % at 10 µM. 360,000 tested, 0.22% active. Multiplex microsphere protease cleavage assay, flow cytometry. AID 588497; in the data active = inhibition above about 35%, passing the limit was not always enough; inconclusive = no clear call, values can overlap the other calls; note: plate controls were buffer without enzyme for full effect and enzyme alone for no effect
BoNT-A LC inh2: blocks Botulinum neurotoxin A light chain protease; multiplex microsphere protease substrate cleavage, flow cytometry; inhibition, % at 10 µM; 360,000 tested, 0.17% active; note: plate controls were buffer without enzyme for full effect and enzyme alone for no effect
* hit, by the source's call. Cut-off read from the data, not from the text of the source, unless noted: active = inhibition above about 30%; inconclusive = no clear call, values can overlap the other calls; inactive = below that.

How did Cc1cccc(/C=N\Nc2cn[nH]c(=O)c2Cl)c1 do in these assays?
Anthrax LF prot: 3; Bead autofluor: 17627*; BoNT F protease: 11; BoNT-A LC inh2: 12

Results for COc1cccc(-c2nnc(SCC(=O)N(C(C)C)C(C)C)o2)c1 ?
Anthrax LF prot: -3; Bead autofluor: 24162*; BoNT F protease: -5; BoNT-A LC inh2: inconclusive

How did O=C(CN1C(=O)/C(=C/c2ccco2)SC1=S)NC1CCS(=O)(=O)C1 (stereo not drawn) do in these assays?
Anthrax LF prot: -1; Bead autofluor: 5505; BoNT F protease: -5; BoNT-A LC inh2: -1

What do the screens show for `Cc1ccc(NC(=O)N2CCC(c3nc4c(nnn4Cc4cccc(Cl)c4)c(=O)[nH]3)CC2)cc1`?
Anthrax LF prot: -2; Bead autofluor: 9870; BoNT F protease: -10; BoNT-A LC inh2: 0

Results for C[C@H](N)c1nnc(SCC(=O)c2ccc(Cl)cc2)o1 ?
Anthrax LF prot: 1; Bead autofluor: 16731*; BoNT F protease: -1; BoNT-A LC inh2: -1

Results for O=C(Nc1ccc(Cl)cc1)N1CCC(c2ccccc2)C1 (stereo not drawn) ?
Anthrax LF prot: -3; Bead autofluor: 4744; BoNT F protease: -10; BoNT-A LC inh2: 0

Results for COc1ccc(NC(=O)Cn2cccc2)cc1Cl ?
Anthrax LF prot: -2; Bead autofluor: 22292*; BoNT F protease: 1; BoNT-A LC inh2: 2

How did Cc1ccc(NC(=O)COC(=O)Cn2c(C)csc2=O)cc1C do in these assays?
Anthrax LF prot: -6; Bead autofluor: 17233*; BoNT F protease: -9; BoNT-A LC inh2: -3

How did CC1CCCCN1C(=O)COC(=O)C1CCN(S(=O)(=O)c2ccc3c(c2)OCCO3)CC1 (stereo not drawn) do in these assays?
Anthrax LF prot: -8; Bead autofluor: 17025*; BoNT F protease: -80; BoNT-A LC inh2: -46

What do the screens show for `Cc1[nH]c2nc3ccccc3n2c(=O)c1CCC(C)C`?
Anthrax LF prot: -2; Bead autofluor: 3559; BoNT F protease: -16; BoNT-A LC inh2: 0

How did CCCNC(=O)c1cc(S(=O)(=O)N2CCc3ccccc32)ccc1F do in these assays?
Anthrax LF prot: 0; Bead autofluor: 16850*; BoNT F protease: -4; BoNT-A LC inh2: -3

How did CC(=O)Oc1ccccc1C(=O)C=Cc1cccc([N+](=O)[O-])c1 do in these assays?
Anthrax LF prot: -9; Bead autofluor: 4005; BoNT F protease: -10; BoNT-A LC inh2: 0

Results for O=C(NC1CCCC1)c1ccc(CSCc2ccccc2F)o1 ?
Anthrax LF prot: 1; Bead autofluor: 23171*; BoNT F protease: 0; BoNT-A LC inh2: 2

How did CN(c1ccccc1C(=O)Nc1ccc2c(c1)OCCO2)S(C)(=O)=O do in these assays?
Anthrax LF prot: 1; Bead autofluor: 6096; BoNT F protease: -9; BoNT-A LC inh2: 0

What do the screens show for `COc1ccc(C)cc1NC(=O)Nc1ccc(Br)cn1`?
Anthrax LF prot: 1; Bead autofluor: 18723*; BoNT F protease: 10; BoNT-A LC inh2: 5

What do the screens show for `O=c1[nH]c(=S)n(Cc2ccc(F)cc2)c(O)c1C=NCc1cccnc1`?
Anthrax LF prot: -2; Bead autofluor: 16199*; BoNT F protease: 0; BoNT-A LC inh2: 1

How did Cc1ccc([N+](=O)[O-])cc1N=Cc1ccc(Br)s1 do in these assays?
Anthrax LF prot: -5; Bead autofluor: 20554*; BoNT F protease: 2; BoNT-A LC inh2: 0

How did Cc1ccc(C(=O)Nn2c(N)c(S(=O)(=O)c3ccc(C)cc3)c3nc4ccccc4nc32)cc1 do in these assays?
Anthrax LF prot: inconclusive; Bead autofluor: 7509; BoNT F protease: 4; BoNT-A LC inh2: 1

Results for COc1ccc(-n2c(SCC(=O)NCCC(C)C)nc3ccsc3c2=O)cc1 ?
Anthrax LF prot: -3; Bead autofluor: 21316*; BoNT F protease: 5; BoNT-A LC inh2: 1

What do the screens show for `C=CCOc1ccc(C2C(C(=O)c3ccc(C)o3)=C(O)C(=O)N2Cc2cccnc2)cc1` (stereo not drawn)?
Anthrax LF prot: 1; Bead autofluor: 6524; BoNT F protease: -4; BoNT-A LC inh2: -2

Results for CCOC1(C(F)(F)F)NC(=O)N(Cc2ccc(OC)cc2)C1=O (stereo not drawn) ?
Anthrax LF prot: -8; Bead autofluor: 19545*; BoNT F protease: 0; BoNT-A LC inh2: 0

What do the screens show for `CC1CCN(C(=O)CSc2nc3ccccc3s2)CC1`?
Anthrax LF prot: 1; Bead autofluor: 23396*; BoNT F protease: 0; BoNT-A LC inh2: 1

What do the screens show for `O=C(CCS(=O)(=O)Cc1ccccc1)Nc1ncc([N+](=O)[O-])s1`?
Anthrax LF prot: -5; Bead autofluor: 5449; BoNT F protease: -2; BoNT-A LC inh2: 0

Results for CN1CCN(C(=O)CCCOc2ccc(Cl)cc2Cl)CC1 ?
Anthrax LF prot: -3; Bead autofluor: 17214*; BoNT F protease: -6; BoNT-A LC inh2: -3

How did Nc1nccnc1C(=O)OCC(=O)c1ccc[nH]1 do in these assays?
Anthrax LF prot: 5; Bead autofluor: 5964; BoNT F protease: -7; BoNT-A LC inh2: 0

Results for CS(=O)(=O)NCCCNc1ccc(C(F)(F)F)cc1[N+](=O)[O-] ?
Anthrax LF prot: -4; Bead autofluor: 4421; BoNT F protease: 0; BoNT-A LC inh2: -1

How did Cc1cc(N2CCN(S(=O)(=O)c3ccc(Br)cc3)CC2)n2ncnc2n1 do in these assays?
Anthrax LF prot: -8; Bead autofluor: 3290; BoNT F protease: 1; BoNT-A LC inh2: -1

What do the screens show for `COC(=O)C1CCN(C(=O)c2ccc(SC)cc2OC)CC1`?
Anthrax LF prot: 0; Bead autofluor: 20634*; BoNT F protease: -3; BoNT-A LC inh2: inconclusive

How did Cc1cccn2cc(CNc3ccccc3)nc12 do in these assays?
Anthrax LF prot: -2; Bead autofluor: 20732*; BoNT F protease: -6; BoNT-A LC inh2: -1

What do the screens show for `COC(=O)c1sc2ncccc2c1OCc1ccccc1Cl`?
Anthrax LF prot: -7; Bead autofluor: 18888*; BoNT F protease: 0; BoNT-A LC inh2: 2

How did COc1ccc(C(C)=O)cc1CN1C(=O)NC2(CCCCC2)C1=O do in these assays?
Anthrax LF prot: -1; Bead autofluor: 2657; BoNT F protease: -6; BoNT-A LC inh2: -1

How did CC1CC(C)(C)CC2(C1)NC(=O)N(CC(=O)Nc1ccc(N3CCCCC3)cc1)C2=O (stereo not drawn) do in these assays?
Anthrax LF prot: -2; Bead autofluor: 5491; BoNT F protease: -6; BoNT-A LC inh2: 4

What do the screens show for `O=C(CCNS(=O)(=O)c1ccc(Cl)cc1)NCc1ccccn1`?
Anthrax LF prot: -5; Bead autofluor: 17910*; BoNT F protease: -11; BoNT-A LC inh2: -8

What do the screens show for `CSc1ccc(NC(=O)N2CCN(c3nc4ccccc4s3)CC2)cc1`?
Anthrax LF prot: -4; Bead autofluor: 21539*; BoNT F protease: -10; BoNT-A LC inh2: inconclusive

What do the screens show for `CCCNC(=O)C1(C)CCCN(C(=O)c2ccc(F)c(Cl)c2)C1` (stereo not drawn)?
Anthrax LF prot: 4; Bead autofluor: 4044; BoNT F protease: -2; BoNT-A LC inh2: -1
